# Data as given in PubChem BioAssay.
# A number with no mark means an inactive call.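 Rule for the calls: active = percent response above a set limit, the screen-wide mean plus 3 SD (cut at about 130% in these data); inactive = the rest.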
# Test: TOR pathway RTG branch CIT2 reporter changes – S. cerevisiae, GFP fusion, multiplex flow cytometry, primary screen (AID 1870);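 note: barcoded CIT2-GFP strain pooled with four other GFP strains with rapamycin as positive control; median GFP fluorescence per well over plate mean of DMSO wells so 100% = DMSO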
# Conditions: S. cerevisiae CIT2-GFP expression, 3 h, at 10 µM, hits give high values
row,Compound,percent response of DMSO control
1,NS(=O)(=O)c1cc2c(cc1Cl)NC(C1C[C@H]3C=C[C@@H]1C3)NS2(=O)=O (some centres not stated),105%
2,CC(=O)NC1C(OCc2ccccc2)OC(COC(C)=O)C(OC(C)=O)C1OC(C)=O (configuration not stated),106%
3,O=CNC1CCCc2c1[nH]c1ccc(Cl)cc21 (configuration not stated),100%
4,O=C(O)CP(=O)(O)O,93.4%
5,Cc1cccc(Nc2ccccc2C(=O)O)c1C,86.7%
6,CC1(C)CC(NCc2ccccc2)CCO1 (configuration not stated),96.4%
7,Cc1ccccc1C(=O)NCC(=O)O,103%
8,CCOc1cc2c3c(c1)C(C)=CC(C)(C)N3C(=O)C2=O,103%
9,O=C(N1CCCC1)C12CC3CC(C1)CC(C(=O)N1CCCC1)(C3)C2,101%
10,O=C(NC(Nc1ccccn1)C(Cl)(Cl)Cl)c1ccccc1 (configuration not stated),103%
11,COc1cc(NC(=S)NC(=O)c2cccs2)ccc1NC(=O)C(C)C,90.1%
12,COc1ccc(CCN(C)CCCC(C#N)(c2cc(OC)c(OC)c(OC)c2)C(C)C)cc1OC (configuration not stated),111%
13,O=C1C(Cc2c[nH]c3ccccc23)NC(=S)N1Cc1ccccc1 (configuration not stated),104%
14,CC(C)(C)C(=O)NC(=S)NNC(=O)c1ccncc1,101%
15,CCOC(=O)N1CCN(Cc2nc(Cc3cccc(F)c3)no2)CC1,100%
16,C[C@@H]1C[C@H](Nc2ccccc2)c2ccccc2N1C(=O)c1cccnc1,103%
17,OC(CCN1CCCC1)(c1ccccc1)C1CCCCC1 (configuration not stated),102%
